In PubChem BioAssay:
For part of these data: Measured potencies and affinities stand elsewhere. Activity calls are given as the source filed them.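 The calls were made as follows, unless noted: active = calcium signal cut by more than 3 SD below the full-agonist control yet still positive, in both repeats and the earlier primary screen; inactive = the rest.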

Legend:
[1] = test system: TRPC4 beta (transient receptor potential cation channel C4), mouse; test: activators of mouse TRPC4 channel, confirmation, cell-based, Fluo4 calcium, HEK293 TRPC4beta/mu-opioid, duplicates, 10 µM (AID 2426;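 active = fluorescence ratio normalized to control raised more than 50% in primary screen plus both repeat runs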); details: Fluo4 calcium fluorescence, at 10 µM; hits give high values
[2] = test system: transient receptor potential cation channel C4 beta (TRPC4), mouse; test: activators of mouse TRPC4 channel, confirmation, cell-based, second round, Fluo4, HEK293 TRPC4beta/mu-opioid, 1 µM (AID 2461;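 active = primary screen active and over 50% activation in each of two duplicate runs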); details: Fluo4 calcium fluorescence, at 1 µM; hits give high values
[3] = test system: TRPC4 (transient receptor potential cation channel C4 beta), mouse; test: positive allosteric modulators of mouse TRPC4, confirmation, cell-based, second round, Fluo-4, HEK293 TRPC4beta/mu-opioid, 1 µM (AID 2554;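 active = primary screen hit whose fluorescence ratio, in both repeats, exceeds the weak agonist control mean by 3 SD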); details: DAMGO EC20, Fluo-4 calcium flux, at 1 µM; hits give high values
[4] = test system: TRPC4 beta (transient receptor potential cation channel C4), mouse; test: positive allosteric modulators of mouse TRPC4, confirmation, cell-based, Fluo-4, HEK293 TRPC4beta/mu-opioid (AID 2555;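 active = primary screen hit whose calcium fluorescence ratio, in both repeats, exceeds the weak agonist control mean by 3 SD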); details: DAMGO EC20, Fluo-4 calcium flux, at 10 µM; hits give high values
[5] = biological target: Short transient receptor potential channel 4 (Mus musculus) (UniProt Q9QUQ5); test: inhibitors of mouse TRPC4 channel, confirmation, cell-based, Fluo4, HEK293 TRPC4beta/mu-opioid (AID 2636); details: DAMGO, Fluo4 calcium flux, at 10 µM; hits give high values
[6] = biological target: Short transient receptor potential channel 4 (Mus musculus) (UniProt Q9QUQ5); test: inhibitors of mouse TRPC4 channel, confirmation, cell-based, second round, Fluo4, HEK293 TRPC4beta/mu-opioid, 1 µM (AID 2637;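 active = calcium signal ratio cut to more than 3 SD under the fully stimulated control mean yet still positive, in both repeats and the primary screen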); details: Fluo4 calcium flux, DAMGO, at 1 µM; hits give high values
[7] = biological target: Short transient receptor potential channel 4 (Mus musculus) (UniProt Q9QUQ5); test: mouse TRPC4 channel activators, dose response, cell-based, HEK293 TRPC4/mu-opioid, Fluo-4 calcium (AID 434937;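 active = primary screen activator hit with a dose response curve and TRPC4 channel activation at any tested dose; inactive = no activation, no dose response, or not a primary hit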)
[8] = biological target: Short transient receptor potential channel 4 (Mus musculus) (UniProt Q9QUQ5); test: TRPC4 positive allosteric modulators, dose response, cell-based, HEK293 TRPC4/mu-opioid, Fluo-4 calcium, EC20 DAMGO (AID 434941;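 active = earlier screen potentiator hit that boosts the TRPC4 ion channel at some dose, with a dose response; inactive = no potentiation, no dose response, or not a prior hit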;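 also: calcium entry triggered by an EC20 dose of DAMGO at the co-expressed mu-opioid receptor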)
[9] = biological target: Short transient receptor potential channel 4 (Mus musculus) (UniProt Q9QUQ5); test: mouse TRPC4 channel inhibitors, dose response, cell-based, HEK293 TRPC4/mu-opioid, Fluo-4 calcium (AID 434942;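 active = primary screen inhibitor hit that blocks the TRPC4 channel at some tested dose, yielding a dose curve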)
[10] = biological target: Short transient receptor potential channel 6 (Mus musculus) (UniProt Q61143); test: inhibition of mouse TRPC6 channel, confirmation, selectivity assay for TRPC4 inhibitor project, cell-based, HEK293, membrane potential dye, duplicate (AID 434948;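 active = active in primary screen and both duplicates, each dropping signal beyond three positive-control SD with fluorescence still positive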); details: HEK293 TRPC6, membrane potential dye fluorescence, at 10 µM, stimulated with maximal-effect acetylcholine; hits give high values
[11] = biological target: Short transient receptor potential channel 6 (Mus musculus) (UniProt Q61143); test: activation of mouse TRPC6 channel, confirmation, selectivity assay for TRPC4 activator project, cell-based, HEK293, membrane potential dye, duplicate (AID 434950;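 active = membrane potential signal rise above negative control mean plus 3 SD in both duplicates, also active in the earlier TRPC4 screen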); details: HEK293 TRPC6, membrane potential fluorescence, at 10 µM; hits give high values
[12] = biological target: Short transient receptor potential channel 6 (Mus musculus) (UniProt Q61143); test: TRPC6 potentiation by TRPC4 potentiator hits, confirmation, selectivity assay for TRPC4 potentiator project, HEK293 cells, membrane potential dye, duplicate (AID 434952;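 active = compound raising the membrane signal above positive-control mean plus 3 SD in both repeats, and a primary screen hit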); details: HEK293 TRPC6, membrane potential dye fluorescence, at 10 µM, maximal acetylcholine added after compound; hits give high values
[13] = biological target: Short transient receptor potential channel 4 (Mus musculus) (UniProt Q9QUQ5); test: calcium flux activators in TRPC4/5HT1a cells, counter-screen for TRPC4 activator project, cell-based, second counter screen, HEK293 TRPC4/5HT1a, Fluo-4 (AID 434977;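 active = calcium signal rise above buffer-control mean plus 5 SD in both duplicates, and also a hit in the primary screen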); details: Fluo-4 calcium flux, at 10 µM; hits give high values
[14] = calcium flux inhibitors in TRPC4/5HT1a cells, confirmation, counter-screen for TRPC4 inhibitor project, cell-based, second counter screen, HEK293 TRPC4/5HT1a, Fluo-4 (AID 434978;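 active = primary screen active whose calcium signal fell more than 3 SD beyond the full-serotonin control mean in both duplicate plates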;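 also: serotonin given first at submaximal then at maximal dose after compound preincubation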); details: Fluo-4 calcium flux, at 10 µM, serotonin added to trigger calcium flux; hits give high values
[15] = test system: TRPC4 (mouse), co-expressed with 5HT1a in HEK293; test: calcium flux potentiators in TRPC4/5HT1a cells, confirmation, counter-screen for TRPC4 potentiator project, cell-based, second counter screen, HEK293 TRPC4/5HT1a, Fluo-4 (AID 434979;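 active = signal rise over 3 SD above mean of control wells given weak agonist, in both repeats and first screen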); details: Fluo-4 calcium flux, at 10 µM, serotonin added at its EC20 dose; hits give high values
[16] = calcium flux activation in mu-opioid HEK293 cells, confirmation, counter-screen for TRPC4 activator project, cell-based, HEK293 mu-opioid receptor line (AID 449723;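 active = hit in primary screen, with calcium signal over 5 SD above buffer well mean in both duplicates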;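 also: counter screen cells carry the mu-opioid receptor alone and lack TRPC4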); details: Fluo-4 calcium fluorescence, at 10 µM; hits give high values
[17] = calcium flux enhancement in mu-opioid HEK293 cells, confirmation, counter-screen for TRPC4 allosteric potentiator project, cell-based, HEK293 mu-opioid receptor line (AID 449724;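 active = calcium signal rise more than 3 SD above the low-dose agonist control mean, in both duplicate plates and the primary screen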); details: Fluo-4 calcium flux, at 10 µM, compound added before EC20 DAMGO stimulus; hits give high values

Measured: potentiation

Chain of Short transient receptor potential channel 4 (Mus musculus) (Q9QUQ5 whole entry, looked up): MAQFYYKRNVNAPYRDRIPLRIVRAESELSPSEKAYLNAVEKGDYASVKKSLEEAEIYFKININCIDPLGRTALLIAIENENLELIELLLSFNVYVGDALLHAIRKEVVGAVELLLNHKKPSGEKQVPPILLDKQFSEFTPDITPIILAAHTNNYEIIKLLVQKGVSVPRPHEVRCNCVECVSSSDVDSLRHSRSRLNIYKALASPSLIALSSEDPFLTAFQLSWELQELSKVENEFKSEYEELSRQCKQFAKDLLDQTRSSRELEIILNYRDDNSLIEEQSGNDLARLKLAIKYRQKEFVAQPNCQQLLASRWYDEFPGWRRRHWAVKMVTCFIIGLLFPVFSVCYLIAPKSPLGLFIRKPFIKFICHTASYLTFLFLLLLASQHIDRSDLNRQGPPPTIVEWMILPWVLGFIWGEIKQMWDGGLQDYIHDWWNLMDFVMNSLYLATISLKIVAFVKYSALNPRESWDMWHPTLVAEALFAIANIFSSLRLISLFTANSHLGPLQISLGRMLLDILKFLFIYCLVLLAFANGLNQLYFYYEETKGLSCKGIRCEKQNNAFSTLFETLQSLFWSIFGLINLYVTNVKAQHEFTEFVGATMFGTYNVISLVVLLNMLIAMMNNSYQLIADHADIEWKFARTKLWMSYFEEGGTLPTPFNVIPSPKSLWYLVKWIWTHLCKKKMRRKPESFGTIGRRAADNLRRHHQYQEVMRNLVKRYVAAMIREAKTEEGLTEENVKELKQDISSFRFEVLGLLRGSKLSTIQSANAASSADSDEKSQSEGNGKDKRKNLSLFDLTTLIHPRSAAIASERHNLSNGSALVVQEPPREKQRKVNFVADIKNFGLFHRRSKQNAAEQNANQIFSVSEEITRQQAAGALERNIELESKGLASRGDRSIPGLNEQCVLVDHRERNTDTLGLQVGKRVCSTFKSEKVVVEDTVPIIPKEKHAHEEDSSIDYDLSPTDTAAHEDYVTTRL
Chain of Short transient receptor potential channel 6 (Mus musculus) (Q61143 whole entry, looked up): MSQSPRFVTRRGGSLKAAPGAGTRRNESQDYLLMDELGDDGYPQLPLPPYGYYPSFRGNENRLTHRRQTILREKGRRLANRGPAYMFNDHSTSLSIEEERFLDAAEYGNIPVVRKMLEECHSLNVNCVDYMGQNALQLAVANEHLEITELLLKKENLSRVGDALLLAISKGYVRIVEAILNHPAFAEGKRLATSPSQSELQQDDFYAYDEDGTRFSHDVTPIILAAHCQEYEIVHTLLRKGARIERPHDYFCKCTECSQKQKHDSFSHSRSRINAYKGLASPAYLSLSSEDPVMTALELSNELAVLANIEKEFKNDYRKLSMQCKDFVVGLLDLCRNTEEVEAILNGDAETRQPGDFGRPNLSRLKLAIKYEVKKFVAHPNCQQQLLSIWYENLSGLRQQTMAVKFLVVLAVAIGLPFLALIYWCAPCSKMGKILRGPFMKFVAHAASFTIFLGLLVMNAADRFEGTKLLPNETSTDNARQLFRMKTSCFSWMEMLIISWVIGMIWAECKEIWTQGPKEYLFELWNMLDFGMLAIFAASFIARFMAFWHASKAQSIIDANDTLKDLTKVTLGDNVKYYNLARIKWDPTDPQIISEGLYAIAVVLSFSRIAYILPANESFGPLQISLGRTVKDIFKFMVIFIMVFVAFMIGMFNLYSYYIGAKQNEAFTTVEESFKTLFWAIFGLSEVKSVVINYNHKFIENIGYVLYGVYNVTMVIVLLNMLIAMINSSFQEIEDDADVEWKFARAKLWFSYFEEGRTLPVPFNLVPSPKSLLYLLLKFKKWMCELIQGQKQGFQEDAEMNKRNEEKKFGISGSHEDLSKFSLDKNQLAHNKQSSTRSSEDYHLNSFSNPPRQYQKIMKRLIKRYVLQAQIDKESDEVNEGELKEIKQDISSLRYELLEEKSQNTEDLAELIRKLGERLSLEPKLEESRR

COC1=C(C)C(O)=C(C(=O)/C=C/c2ccccc2)C(=O)C1(C)C
inactive: [1] | [2] | [3] | [4] | [5] | [6] | [7] | [8] | [9] | [10] | [11] | [12] | [13] | [14] | [15] | [16] | [17]

COc1ccc(/C=N/n2c(SC)nnc2-c2ccccc2)cc1C
active: [4] 9% | [15] 20.6%
inactive: [1] | [2] | [3] | [5] | [6] | [7] | [8] | [9] | [10] | [11] | [12] | [13] | [14] | [16] | [17]

CCN1C(=O)/C(=C\N2CCCc3ccccc32)SC1=S
inactive: [1] | [2] | [3] | [4] | [5] | [6] | [7] | [8] | [9] | [10] | [11] | [12] | [13] | [14] | [15] | [16] | [17]

Cc1cc(C)c(C(=O)c2ccc(C(=O)N3CCCCC3)cc2)c(C)c1
inactive: [1] | [2] | [3] | [4] | [5] | [6] | [7] | [8] | [9] | [10] | [11] | [12] | [13] | [14] | [15] | [16] | [17]

CC(=O)c1nn(-c2cccc(Br)c2)cc1C(=O)c1cccc2ccccc12
inactive: [1] | [2] | [3] | [4] | [5] | [6] | [7] | [8] | [9] | [10] | [11] | [12] | [13] | [14] | [15] | [16] | [17]

O=C(O)c1nn(CC(=O)N2CCN(c3ncc(C(F)(F)F)cc3Cl)CC2)c(=O)c2ccccc12
inactive: [1] | [2] | [3] | [4] | [5] | [6] | [7] | [8] | [9] | [10] | [11] | [12] | [13] | [14] | [15] | [16] | [17]

CCOC(=O)c1c(NC(=O)C2CCCO2)sc2c1CCC2 (stereo not given)
active: [4] 40% | [15] 47.8%
inactive: [1] | [2] | [3] | [5] | [6] | [7] | [8] | [9] | [10] | [11] | [12] | [13] | [14] | [16] | [17]

CC(=O)Cn1ncc(N2CCOCC2)cc1=O
inactive: [1] | [2] | [3] | [4] | [5] | [6] | [7] | [8] | [9] | [10] | [11] | [12] | [13] | [14] | [15] | [16] | [17]

COC(=O)[C@@]12CCCN1[C@H](c1ccc(-c3ccc(OC)cc3)cc1)[C@@H]1C(=O)N(C)C(=O)[C@@H]12
inactive: [1] | [2] | [3] | [5] | [6] | [7] | [8] | [9] | [10] | [11] | [12] | [13] | [14] | [16] | [17]
active: [4] 32% | [15] 111%

CC1CCCCC1NS(=O)(=O)c1ccc(S(=O)(=O)N2CCCC2)cc1 (stereo not given)
active: [4] 32% | [15] 11.2%
inactive: [1] | [2] | [3] | [5] | [6] | [7] | [8] | [9] | [10] | [11] | [12] | [13] | [14] | [16] | [17]

CCOC(=O)C1CCN(c2nc3ccccc3nc2C(C#N)C(=O)OCCOC)CC1 (stereo not given)
inactive: [1] | [2] | [3] | [4] | [5] | [6] | [7] | [8] | [9] | [10] | [11] | [12] | [13] | [14] | [15] | [16] | [17]

CCN1CCN(c2nc(N)c([N+](=O)[O-])c(Nc3ccc(C)c(C)c3)n2)CC1
inactive: [1] | [2] | [3] | [4] | [5] | [6] | [7] | [8] | [9] | [10] | [11] | [12] | [13] | [14] | [16] | [17]
active: [15] 10.5%

c1ccc2c3c([nH]c2c1)CCNC3
inactive: [1] | [2] | [3] | [4] | [5] | [6] | [7] | [8] | [9] | [10] | [11] | [12] | [13] | [14] | [15] | [16] | [17]

COc1ccc(/C=N/Nc2nc3ccccc3s2)cc1O
inactive: [1] | [2] | [3] | [4] | [5] | [6] | [7] | [8] | [9] | [10] | [11] | [12] | [13] | [14] | [16] | [17]
active: [15] 26%

Cn1c2ccccc2c(=O)c2c(=O)n(-c3ccccc3)c(-c3ccc(C(C)(C)C)cc3)nc21
inactive: [1] | [2] | [3] | [4] | [5] | [6] | [7] | [8] | [9] | [10] | [11] | [12] | [13] | [14] | [15] | [16] | [17]
